NPR2 activator = GC-B (human) receptor activation; HEK293-GC-B cells, CNP EC30, cGMP TR-FRET; 0% at EC30 CNP, 100% saturating CNP; activation, % at 10 µM; 370,000 compounds, 0.11% hits;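 active means activation at 10 µM reaching about 35% in either raw or pattern-adjusted values, limit read from the data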
ADAM10 inh = ADAM10 inhibition, QFRET primary screen | O14672 | recombinant ADAM10, EDANS/DABCYL FRET peptide cleavage, 3 h | inhibition, % at 7 µM | 370,000 compounds, 0.62% hits;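 active means inhibition above a per-campaign cutoff equal to the mean of compounds falling between control-based bounds plus 3 SD, cut at about 20% in these data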
NPR1 activator = GC-A (human) enzyme activation. P16066. HEK293 GC-A cells, cGMP TR-FRET, EC30 ANP; 0% at EC30 ANP, 100% saturating ANP. activation, % at 10 µM. 370,000 compounds, 0.14% hits. AID 1671463; in the data active means activation above about 40%
proKLK7 act = activators of human kallikrein-7 zymogen; purified proKLK7, EDANS-DABCYL substrate fluorescence; 100% is mature enzyme control, 0% vehicle; activation, % at 7 µM; 370,000 compounds, 0.9% hits; AID 652039;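 active means activation above the mean of all tested compounds plus 3 SD, computed per campaign excluding outliers beyond control limits, cut at about 13% in these data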
ADAM17 inh = inhibitors of human ADAM17 | recombinant ADAM17, EDANS/DABCYL FRET peptide cleavage | inhibition, % at 6.95 µM | 370,000 compounds, 0.83% hits | AID 720648;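 active means inhibition above the mean of compounds lying between control limits plus 3 SD, set per campaign, cut at about 8.5% in these data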
KLK7 act conf = confirmation of human kallikrein-7 zymogen activators; purified proKLK7, EDANS-DABCYL substrate fluorescence; scaled: vehicle 0, mature enzyme 100; 3,200 compounds, 68% hits; activation, % at 7 µM; shares compounds with proKLK7 act;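 active means activation, as change over the incubation, above the mean of all tested compounds plus 3 SD, cut at about 13% in these data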
EDANS-DABCYL int = fluorescence interference counter-screen for KLK7 activators. 3,200 compounds, 80% hits. EDANS-DABCYL substrate fluorescence interference, no enzyme, 4 h; solvent 0%, active enzyme control 100%. AID 686952. activation, % at 7 µM. shares compounds with proKLK7 act;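 active means activation above the all-compound mean plus 3 SD, ignoring values outside control-based bounds, cut at about 4.8% in these data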;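 further: value is the 4 h activation minus the activation read at time zero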
EDANS interf = counter-screen for kallikrein-7 activators: EDANS-DABCYL interference, dose response; shares compounds with proKLK7 act; EDANS-DABCYL peptide fluorescence interference, no enzyme; EC50, µM; 250 compounds, 20% hits; AID 720493;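 active means compounds that raise the fluorescence signal in this interference counterscreen, with EC50 at or below 10 µM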;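 further: intact quenched peptide substrate alone read at 355 nm excitation and 520 nm emission; signal is fluorescence gain from T0 to T4 after four hours at room temperature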
Hits are given with their value. Rows were chosen to be rich in hits. Some 2.2% of all compounds tested hit in one or more screens of this group.

For Cc1nccc(-c2sc(-c3cccs3)nc2C)n1 the results were NPR2 activator inactive, ADAM10 inh inactive, NPR1 activator inactive, proKLK7 act 41, ADAM17 inh inactive, KLK7 act conf 20 and EDANS-DABCYL int 21.
COc1ccc(-c2cn[nH]c2-c2ccc(OCc3ccc(F)cc3)cc2O)cc1OC was read as NPR2 activator inactive, ADAM10 inh inactive, NPR1 activator inactive, proKLK7 act inactive and ADAM17 inh inactive.
COc1cccc2sc3cc(NCc4ccc5c(c4)OCO5)ccc3c(=O)c12 was read as NPR2 activator inactive, ADAM10 inh inactive, NPR1 activator inactive, proKLK7 act 41.7, ADAM17 inh inactive, KLK7 act conf 47.1 and EDANS-DABCYL int 45.5.
For O=S1(=O)c2ccc(N3CCC[C@@H]3CO)cc2O[C@H]2CCN1C2 the results were NPR2 activator inactive, ADAM10 inh inactive, NPR1 activator inactive, proKLK7 act inactive and ADAM17 inh inactive.
`CC(=O)Nc1nc2n(n1)C(c1ccc(F)cc1)C=C(c1ccccc1)N2` (configuration not stated) gave NPR2 activator inactive, ADAM10 inh inactive, NPR1 activator inactive, proKLK7 act 22, ADAM17 inh inactive, KLK7 act conf inactive and EDANS-DABCYL int inactive.
O=C(c1ccccc1F)N1C(=O)c2cccc3cccc1c23 was read as NPR2 activator inactive, ADAM10 inh inactive, NPR1 activator inactive, proKLK7 act inactive and ADAM17 inh inactive.
`COc1ccccc1N=c1oc2cc(O)ccc2cc1C(=O)NCC1CCCO1` (configuration not stated) gave NPR2 activator inactive, ADAM10 inh inactive, NPR1 activator inactive, proKLK7 act 74, ADAM17 inh inactive, KLK7 act conf 21 and EDANS-DABCYL int 22.
`COc1cc2c(cc1OC)C(Cc1ccc(O)cc1)N(C)CC2` (configuration not stated) gave NPR2 activator inactive, ADAM10 inh inactive, NPR1 activator inactive, proKLK7 act 17, ADAM17 inh inactive, KLK7 act conf 68 and EDANS-DABCYL int 90.
`CCS(=O)(=O)Nc1ccc(-c2nc3cccnc3s2)cc1` gave NPR2 activator inactive, ADAM10 inh inactive, NPR1 activator inactive, proKLK7 act 64, ADAM17 inh inactive, KLK7 act conf 60 and EDANS-DABCYL int 68.
`O=C(O)CCCCCNS(=O)(=O)c1ccc2c3c(cccc13)C(=O)N2` gave NPR2 activator inactive, ADAM10 inh inactive, NPR1 activator inactive, proKLK7 act 63, ADAM17 inh inactive, KLK7 act conf 61 and EDANS-DABCYL int 69.
For CCOC(=O)c1cc2c(=O)n3ccccc3nc2n(C(C)C)c1=NC(=O)c1ccncc1 the results were NPR2 activator inactive, ADAM10 inh inactive, NPR1 activator inactive, proKLK7 act 37, ADAM17 inh inactive, KLK7 act conf 56 and EDANS-DABCYL int 62.
`COc1cc2c(cc1OC)C(COc1ccc(F)cc1)NCC2` (configuration not stated) gave NPR2 activator inactive, ADAM10 inh inactive, NPR1 activator inactive, proKLK7 act inactive and ADAM17 inh inactive.
`COC(=O)C1CN(Cc2ccc(Cl)cc2)CCS(=O)(=O)N1Cc1cn(Cc2ccccc2)nn1` (configuration not stated) gave NPR2 activator inactive, ADAM10 inh inactive, NPR1 activator inactive, proKLK7 act inactive and ADAM17 inh inactive.
For CCOC(=O)C1=C2c3cc(OC)c(OC)cc3CC(C)(C)N2C(=O)C1=O the results were NPR2 activator inactive, ADAM10 inh inactive, NPR1 activator inactive, proKLK7 act 24, ADAM17 inh inactive, KLK7 act conf inactive and EDANS-DABCYL int 5.9.
Screening CN(CCOC(=O)c1cc2ccccc2o1)C1CN(Cc2cn(Cc3cccc(F)c3)nn2)S(=O)(=O)C1 (configuration not stated) returned NPR2 activator inactive, ADAM10 inh inactive, NPR1 activator inactive, proKLK7 act inactive and ADAM17 inh inactive.
Screening COc1ccccc1N=c1oc2cc(O)ccc2cc1C(N)=O returned NPR2 activator inactive, ADAM10 inh inactive, NPR1 activator inactive, proKLK7 act 39, ADAM17 inh inactive, KLK7 act conf 18 and EDANS-DABCYL int 23.
CC(=O)c1cc(C)ccc1OC(=O)c1cccc2nc(C)oc12 was read as NPR2 activator inactive, ADAM10 inh inactive, NPR1 activator inactive, proKLK7 act 13, ADAM17 inh inactive, KLK7 act conf inactive and EDANS-DABCYL int inactive.
COc1ccc([C@H]2OC(=O)C[C@H]2C(=O)N2CCN(c3ccccc3C(F)(F)F)CC2)cc1OC was read as NPR2 activator inactive, ADAM10 inh inactive, NPR1 activator inactive, proKLK7 act inactive and ADAM17 inh inactive.
COC(=O)c1ccccc1NS(=O)(=O)c1ccc2c3c(cccc13)C(=O)N2 was read as NPR2 activator inactive, ADAM10 inh inactive, NPR1 activator inactive, proKLK7 act inactive and ADAM17 inh inactive.
CCOc1ccc(C2C(C(=O)OC)=CN(CCOC)C=C2C(=O)OC)cc1 was read as NPR2 activator inactive, ADAM10 inh inactive, NPR1 activator inactive, proKLK7 act 26, ADAM17 inh inactive, KLK7 act conf inactive and EDANS-DABCYL int inactive.
Screening O=C(Nc1nc2ncccn2c1-c1ccc(F)cc1)c1ccc(F)cc1 returned NPR2 activator inactive, ADAM10 inh inactive, NPR1 activator inactive, proKLK7 act inactive and ADAM17 inh inactive.
O=C1CCC2(CCCCC2)N1CCCO was read as NPR2 activator inactive, ADAM10 inh inactive, NPR1 activator inactive, proKLK7 act inactive and ADAM17 inh inactive.
For O=C(NCCCN1CCOCC1)c1cc2c(=O)[nH]c3ccccc3c2s1 the results were NPR2 activator inactive, ADAM10 inh inactive, NPR1 activator inactive, proKLK7 act 14, ADAM17 inh inactive, KLK7 act conf inactive and EDANS-DABCYL int 12.
`O=c1c(-c2ccc(Br)cc2)coc2c(CN3CCOCC3)c(O)ccc12` gave NPR2 activator inactive, ADAM10 inh inactive, NPR1 activator inactive, proKLK7 act 14, ADAM17 inh inactive, KLK7 act conf 13, EDANS-DABCYL int 5.8 and EDANS interf inactive.
`Cc1cccc(COC[C@H](Cc2ccccc2)N2CCN(C(=O)c3ccc(Cl)c(Cl)c3)CCC2=O)c1` gave NPR2 activator inactive, ADAM10 inh inactive, NPR1 activator inactive, proKLK7 act inactive and ADAM17 inh inactive.
Screening COCCCNC(=S)N/N=C/c1ccc(N(C)C)cc1Cl returned NPR2 activator inactive, ADAM10 inh inactive, NPR1 activator inactive, proKLK7 act inactive and ADAM17 inh inactive.

Compound activity from PubChem.
